# SKKanGAS inh: blocks kanamycin growth of S. pyogenes SKKanGAS strain. BacTiter-Glo, 6 h. inhibition, % at 7.5 µM. hit rate 1.3% among 300,000. AID 1662;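 active = mean replicate score, as percent of positive control median, at least 50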;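 also: strain carries kanamycin resistance gene driven by streptokinase promoter and grows in 40 µg/ml kanamycin; loss of luminescence reflects streptokinase promoter inhibition or plain growth inhibition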
# PP1 inh: counter-screen for PP5 inhibitors: inhibitors of human PP1-alpha; P62136; purified PP1alpha, OMFP fluorescence; inhibition, % at 6.7 µM; hit rate 0.9% among 320,000; AID 2235;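 active = inhibition above the mean inhibition of all tested compounds plus 3 SD, computed separately for each screening campaign, cut at about 15% in these data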
# Target sequence (P62136 whole entry, looked up): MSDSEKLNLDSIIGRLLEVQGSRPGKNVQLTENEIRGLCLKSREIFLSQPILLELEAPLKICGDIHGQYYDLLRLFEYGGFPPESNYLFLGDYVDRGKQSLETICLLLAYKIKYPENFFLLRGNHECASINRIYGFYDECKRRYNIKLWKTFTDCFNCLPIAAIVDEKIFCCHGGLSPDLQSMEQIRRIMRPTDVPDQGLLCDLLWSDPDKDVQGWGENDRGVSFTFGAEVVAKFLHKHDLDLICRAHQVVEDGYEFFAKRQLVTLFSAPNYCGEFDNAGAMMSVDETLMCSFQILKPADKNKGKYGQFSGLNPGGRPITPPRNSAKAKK
# PP5 inh: inhibitors of human protein phosphatase 5 (PP5) | purified PP5c, OMFP substrate fluorescence | inhibition, % at 6.7 µM | hit rate 0.18% among 320,000 | AID 1987;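 active = inhibition above the campaign's mean inhibition across all tested compounds plus 3 SD, cut at about 9.5% in these data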
# Beta cell apopt: blocks beta cell apoptosis. INS-1E cytokine-induced death, ATP luminescence, 48 h; percent of positive-control rescue, neutral wells zero. protection from apoptosis, % (no concentration beside the values). hit rate 0.8% among 300,000. AID 435005;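 active = Every replicate reaches about 75%, or at least half do and their mean reaches it too, limit read from the data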;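 also: higher means more ATP so stronger rescue from cytokine killing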
# CSC inhib: blocks cancer stem cells; cancer stem cell-like cells viability, luminescence; inhibition, % at 7.5 µM; hit rate 1.1% among 300,000; AID 2717; in the data active = inhibition above about 75%; tested in HMLE shEcad cells
# Numbers stand for hits; n = inactive; x = no result shown; + = active, no number. In the library only some 3.1% were active in any assay of this set; here they are far more common.
SMILES,SKKanGAS inh,PP1 inh,PP5 inh,Beta cell apopt,CSC inhib
O=C1C(=O)c2c(C(=O)c3ccccc3)coc2-c2ccccc21,n,n,n,101,n
O=C(C1=C(c2ccccc2)C(=O)c2ccccc2C1=O)c1ccccc1,n,x,x,x,x
COc1cc(NC(=O)CCc2nnc3ccc(N4CCCCC4)nn23)cc(OC)c1OC,n,n,n,n,n
CCOC(=O)c1c(NS(=O)(=O)Cc2ccccc2)sc2c1CCCC2,n,n,n,n,n
O=[N+]([O-])c1cccc(/C=N/Nc2nc(NCc3ccccc3)nc(N3CCOCC3)n2)c1O,n,17,n,n,n
Cc1ccnc(NC(=O)c2ccc(S(=O)(=O)NCc3ccco3)cc2)c1,n,n,n,n,n
COc1cc(OC)cc(C(=O)NC(=S)NNC(=O)c2cnccn2)c1,n,n,n,84.7,106.0
CC(=O)Nc1ccc(S(=O)(=O)N(C)c2ccc(OCCOc3cccc(C)c3)cc2)cc1,x,x,x,n,n
O=c1c2ccccc2nc(/C=C/c2ccc([N+](=O)[O-])o2)n1CCCO,50,n,n,n,n
O=C(c1ccc(Cn2cc(Br)cn2)cc1)N1N=C(C(F)F)CC1(O)C(F)F (stereo not given),n,n,n,n,n
COc1ccccc1NC(=O)Nc1nc(CC(=O)Nc2ccc(OC)c(OC)c2)cs1,n,n,n,n,n
O=C(COC(=O)C12CC3CC(CC(C3)C1)C2)Nc1ccc2[nH]c(=O)[nH]c2c1,n,n,n,n,n
C/C(=N\N1C(=O)c2ccccc2NC1c1ccccc1)c1ccccc1O (stereo not given),n,n,n,87,n
COc1ccc(N=Cc2c(O)ccc3ccccc23)cc1,n,n,n,n,n
O=C(COC(=O)c1cn(-c2ccccc2)nc1-c1ccccc1)c1cccc([N+](=O)[O-])c1,n,n,n,102,n
Cc1cccc(C(=O)NC(=S)NNC(=O)c2cccs2)c1,51,n,n,n,n
CCOC(=O)c1cccc(NC(=O)c2ccc(-n3cnnn3)cc2)c1,x,x,x,n,n
COC(=O)c1c(NC(=O)c2ccccc2)sc2c1CC(C)(C)OC2,n,n,n,n,80
O=C(Nc1ccc(-c2nc3ccccc3[nH]2)cc1)c1ccc2c(c1)OCO2,n,15,n,n,n
S=c1nc(SCc2ccccc2)[nH]c2ccccc12,76,n,n,n,n
O=[N+]([O-])c1ccc(Sc2cccc[n+]2[O-])c2nonc12,102,x,x,x,x
COc1ccccc1NCC(=O)NNCC(=O)Nc1ccc(F)c(Cl)c1,n,n,n,n,n
CC(C)(C)n1cnc2cc(NCc3ccc(Br)cc3)ccc21,n,n,n,n,n
Cc1cc(C)c(CN2CCN(C(=O)Cn3ccc(N)nc3=O)CC2)c(C)c1,x,n,n,n,n
NC(=O)NC(=O)CSc1nc2sc(-c3ccccc3)cc2c(=O)n1-c1ccccc1,62,n,n,n,n
SMILES,SKKanGAS inh,PP1 inh,PP5 inh,Beta cell apopt,CSC inhib
COC(=O)c1ccc(/C=C/c2c(-c3ccc(OC)cc3)oc3ccccc23)cc1,n,n,n,n,109
COc1ccc(-c2sc3ccc(N4CCOCC4)cc3c2C#CCCO)cc1,x,x,x,n,123
Oc1[nH]c2ccc(Br)cc2c1N=NC(=S)Nc1ccc(F)cc1,109,n,n,n,82
Cc1ccc(-c2csc3ncnc(SCc4ccc(C(=O)O)cc4)c23)cc1,n,16,n,n,n
OCCCCC#Cc1c(-c2ccsc2)sc2ccccc12,65,n,n,n,99
O=C(C1CCC1)N1CCN(S(=O)(=O)c2ccc(Br)cc2Cl)CC1,n,n,n,n,n
Cc1cc(O)ccc1NC(=S)NC(=O)c1cncc(Br)c1,74,n,n,n,n
Cc1cc(C)c2nc(NNC(=O)c3ccc(S(=O)(=O)N4CC(C)CC(C)C4)cc3)sc2c1 (stereo not given),82,16,n,106,118
CC(C)CN(C(=O)c1cccc(S(=O)(=O)N2CCN(c3ccc(F)cc3)CC2)c1)C1CCS(=O)(=O)C1 (stereo not given),n,n,n,n,n
O=C(CSc1nnnn1-c1ccc(F)cc1)NCc1cccs1,x,n,n,n,n
CC1C(C#N)=C(SCC(N)=O)NC2=C1C(=O)CC(C)(C)C2 (stereo not given),n,n,n,n,n
CC(CC(=O)Nc1cccnc1)c1ccccc1 (stereo not given),n,n,n,n,n
C/C(=N\Nc1nc(-c2ccccc2)cs1)c1cccs1,n,n,n,n,n
CCc1ccccc1N1CC(C(=O)Nc2cc(C)on2)CC1=O (stereo not given),n,n,n,x,n
Cc1cc(C(=O)CCC(=O)N2CCN(c3ccccc3)CC2)c(C)s1,n,n,n,n,n
COc1ccc(/C=C2\SC(=N)N(c3nccs3)C2=O)cc1OC,89,n,n,n,77
O=C(COC(=O)/C=C/c1ccc(OC(F)F)cc1)Nc1cccc(S(=O)(=O)N2CCOCC2)c1,x,x,x,n,n
COc1ccc(C(=O)c2ccc3oc(-c4ccc(OC)cc4)c(-c4ccc(O)cc4)c3c2)cc1,x,x,x,n,104.3
Nc1ccc2nn(-c3cccc4ccccc34)nc2c1,n,n,n,75,n
CC(Sc1nnc2c(n1)[nH]c1ccccc12)C(=O)NC1CCCCC1 (stereo not given),n,n,n,n,x
CN1C(=O)/C(=C/c2cc(N=Nc3ccccc3)ccc2O)SC1=S,n,n,n,n,+
COc1ccc2oc(C(=O)OCC(=O)/C(C#N)=C(\C)N)c(C)c2c1,n,n,n,n,n
Cn1nnnc1N=N/C(=N/Nc1ccccc1)c1ccccc1,n,n,n,126,n
CC(/C=N/Nc1nncc(=O)[nH]1)=C\c1ccccc1,n,n,n,n,n
Nc1c(C(=O)Nc2ccc(F)cc2)sc2nc(-c3ccco3)ccc12,n,16,n,n,n
SMILES,SKKanGAS inh,PP1 inh,PP5 inh,Beta cell apopt,CSC inhib
CCN(CC)/C(=N\S(=O)(=O)c1ccccc1C)c1ccccc1,n,n,n,x,n
Cc1cc(-n2c(SCC(=O)Nc3ccc(F)c(F)c3)nc3n[nH]c(C)c3c2=N)ccc1Cl,n,n,n,76,n
COCCCNC(=O)/C(C#N)=C/c1c(N2CCN(c3ccccc3)CC2)nc2ccccn2c1=O,n,n,n,n,n
Cc1c([N+](=O)[O-])cc(C(=O)Oc2cccc(C(=S)N3CCOCC3)c2)cc1[N+](=O)[O-],n,n,n,n,n
CCOC(=O)c1c(NC(=O)c2cccs2)sc2c1CCN(C(=O)OCC)C2,54,n,n,n,n
O=c1nc(N/N=C/c2ccccn2)cn[nH]1,n,n,n,n,82
N=C1/C(=C/c2cccs2)C(=O)N=C2SN=C(SCc3ccccc3)N12,81,n,n,n,n
Cc1ccc(CCNS(=O)(=O)c2cc3c(cc2Cl)NC(=O)CO3)cc1,n,n,n,n,n
Cc1ccc2nc(N3C(=O)C(O)=C(C(=O)c4ccco4)C3c3ccc(O)cc3)sc2c1 (stereo not given),n,15,n,n,n
CCOc1ncccc1C(=O)OCC(=O)NCc1cccs1,x,x,x,n,n
Cc1c(CCOC(=O)CC23CC4CC(CC(C4)C2)C3)sc[n+]1CC(=O)c1ccc(Br)cc1,n,n,n,n,118
CCC1(CC)NC(=O)N(CC(=O)N2N=C(c3ccc(Cl)cc3)CC2c2ccco2)C1=O (stereo not given),n,n,n,n,n
CCc1cc2c(COC(=O)c3cccc(NS(C)(=O)=O)c3)cc(=O)oc2cc1O,50,n,n,n,n
